Source: PubChem BioAssay (Tox21)
Inconclusive results are not listed. Entries that show only a call come without a potency. Values without a mark were called inactive. The source made the active and inactive calls. Calls follow the shape of the dose curve; as a rule, active = well fitted cell-killing curve with a large enough effect in the repeat runs; inconclusive = weak or mixed curves, or effect the other way; inactive = flat fitted curve, though single readings scatter.

Tests used:
[1] = cAMP Responsive Elements (CRE) small molecule antagonists, cell-based qHTS assay: qHTS cell viability counter screen (AID 2060913); also: nearly all actives have a fitted effect of over 40% in size
Summary of the method: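 Viability of NKH477-stimulated (0.25 uM final) CRE-bla HEK293T cells is measured by CellTiter-Glo luminescence following 3 hrs compound exposure at 37 C.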

[2] = cAMP Responsive Elements (CRE) small molecule agonists, cell-based qHTS assay: qHTS cell viability counter screen (AID 2060914); also: potency is read from the fitted curve at half-maximal effect;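 also: viability read after 3 h of compound exposure; nearly all actives have a fitted effect of over 50% in size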
Summary of the method: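 CRE-bla HEK 293T cells, plated 18 h at 37 °C, were exposed to compounds for 3 h at 37 °C/5% CO2. Viability was then measured in the same wells by CellTiter-Glo luminescence after 30 min at room temperature.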

Compound | Potency [1] | Potency [2] | viability change, negative = cytotoxic [1] | activity change, negative = cytotoxicity [2]
FC1(F)C(F)(F)C(F)(F)C2(F)C(F)(F)C(F)(F)C(F)(F)C(F)(F)C2(F)C1(F)F (centres undefined) | inactive | inactive |  | 
OCC(CO)N[C@H]1C[C@](O)(CO)[C@@H](O)[C@H](O)[C@H]1O | inactive | inactive |  | 
OC1CCCCC1 | inactive | inactive |  | 
CC1(C)[C@H]2CC[C@]1(C)C(=O)C2 | inactive | inactive |  | 
COC(OC)OC | inactive | inactive |  | 
CN1C(C(=O)Nc2ccccn2)=C(O)c2sccc2S1(=O)=O | inactive | inactive |  | 
Clc1cc(Cl)nc(Cl)n1 | inactive | inactive |  | 
O=C(O)c1cc(C(=O)O)cc(S(=O)(=O)O)c1 | inactive | inactive |  | 
O=C1OC(=O)c2ccc3c4c(ccc1c24)C(=O)OC3=O | inactive | inactive |  | 
Cc1ccc(-c2cc(C(F)(F)F)nn2-c2ccc(S(N)(=O)=O)cc2)cc1 | inactive | inactive |  | 
SC1CCCCC1 | inactive | inactive |  | 
Nc1cnn([C@@H]2O[C@H](CO)[C@@H](O)[C@H]2O)c(=O)n1 | inactive | 970 nM (active) |  | 
CCCCOC(=O)CCCCCCCC(=O)OCCCC | inactive | inactive |  | 
O=C(Oc1ccccc1)c1ccccc1 | inactive | inactive |  | 
CC1(C)[C@H](C(=O)O)N2C(=O)C[C@H]2S1(=O)=O | inactive | inactive |  | 
CN(C)C/C=C(/c1ccc(Br)cc1)c1cccnc1 | inactive | inactive |  | 
C=CCOC(=O)COCCC(C)C | inactive | inactive |  | 
C=C(C)C(=O)OCCOP(=O)(O)OCCOC(=O)C(=C)C | inactive | inactive |  | 
CC(C)(C)NC(=O)[C@H]1CC[C@H]2[C@@H]3CC[C@H]4NC(=O)C=C[C@]4(C)[C@H]3CC[C@]12C | inactive | inactive |  | 
C=CCCC=C | inactive | inactive |  | 
CCC(=O)/C=C/c1ccc(OC)cc1 | inactive | inactive |  | 
CCCCCCCC#N | inactive | inactive |  | 
[O-][n+]1cccc(CO)c1 | inactive | inactive |  | 

Compound | Potency [1] | Potency [2] | viability change, negative = cytotoxic [1] | activity change, negative = cytotoxicity [2]
CNCC(O)c1ccc(O)c(O)c1 (centres undefined) | inactive | inactive |  | 
CCNc1cccc(C)c1 | inactive | inactive |  | 
Nc1ccc([N+](=O)[O-])c(C(F)(F)F)c1 | inactive | inactive |  | 
O=C(c1ccccc1)c1ccc2n1CCC2C(=O)O (centres undefined) | inactive | inactive |  | 
CO[C@H]1O[C@H](CO)[C@@H](O)[C@H](O)[C@H]1O | inactive | inactive |  | 
C=C(C)C1CC=C(C)C(OC(C)=O)C1 (centres undefined) | inactive | inactive |  | 
CC1=CCC(=O)O1 | inactive | inactive |  | 
O=C(O)c1cc(Cl)cc(Cl)c1 | inactive | inactive |  | 
CC(=O)Oc1ccc(C(C)=O)cc1 | inactive | inactive |  | 
COC(=O)c1ccccc1 | inactive | inactive |  | 
CC(=O)CC(=O)Nc1ccc2[nH]c(=O)[nH]c2c1 | inactive | inactive |  | 
CCCCCCCCCCCCCCCCCCCl |  |  | -1.12% [at 8.39 µM] | -6.8% [at 8.39 µM]
CCCCCCCCCCCCCCC | inactive | inactive |  | 
Cc1cc2cc3c(C)cc(=O)oc3c(C)c2o1 | inactive | inactive |  | 
CCc1cccc(C)c1N(C(=O)C(=O)O)C(C)COC (centres undefined) | inactive | inactive |  | 
C#C[C@]1(O)CC[C@H]2[C@@H]3CCC4=Cc5oncc5C[C@]4(C)[C@H]3CC[C@@]21C | inactive | inactive |  | 
CC(=O)OCC[N+](C)(C)C | inactive | inactive |  | 
CCCCOCC(C)OCC(C)O (centres undefined) | inactive | inactive |  | 
CC(C)(CO)C(O)C(=O)NCCCO (centres undefined) | inactive | inactive |  | 
CC(C)=NNC(N)=S | inactive | inactive |  | 
Cn1c(N)c(N=O)c(=O)n(C)c1=O | inactive | inactive |  | 
CC1CCN(CCCC(=O)c2ccc(F)cc2)CC1 | inactive | inactive |  | 
O=C1C(c2[nH]c3ccccc3c2O)=Nc2ccccc21 | inactive | inactive |  | 

Compound | Potency [1] | Potency [2] | viability change, negative = cytotoxic [1] | activity change, negative = cytotoxicity [2]
O=C(Nc1cccc(Cl)c1)OCC#CCCl | inactive | inactive |  | 
CCCCOCCOC(=O)COc1ccc(Cl)cc1Cl | inactive | inactive |  | 
CC(C)[C@@H]1CC[C@@H](C)C[C@H]1O | inactive | inactive |  | 
O=C1OC(=O)c2ccccc21 | inactive | inactive |  | 
CC(C)NC[C@@H](O)COc1cccc2ccccc12 | inactive | inactive |  | 
O=C(O)CCCl | inactive | inactive |  | 
O[C@@H]([C@H](O)[C@H](O)CBr)[C@H](O)CBr | inactive | inactive |  | 
CC(C)(CO)[C@@H](O)C(=O)NCCC(=O)O | inactive | inactive |  | 
CC[C@H]1OC(=O)[C@H](C)[C@@H](O[C@H]2C[C@@](C)(OC)[C@@H](O)[C@H](C)O2)[C@H](C)[C@@H](O[C@@H]2O[C@H](C)C[C@H](N(C)C)[C@H]2O)[C@](C)(O)C[C@@H](C)C(=O)[C@H](C)[C@@H](O)[C@]1(C)O | inactive | inactive |  | 
CCN(CC)C(=O)c1ccc(O)c(OC)c1 | inactive | inactive |  | 
CC(=O)[C@@]1(O)CC[C@H]2[C@@H]3C[C@H](C)C4=CC(=O)C=C[C@]4(C)[C@@]3(F)[C@@H](O)C[C@@]21C | inactive | inactive |  | 
Oc1cccc2ccccc12 | inactive | inactive |  | 
CCCCC(CC)C(=O)OC(C)C (centres undefined) | inactive | inactive |  | 
CC(C)COC(=O)c1ccc(O)cc1 | inactive | inactive |  | 
O[C@@H](COc1cccc2ncccc12)CN1CCN(C2c3ccccc3[C@@H]3[C@H](c4ccccc42)C3(F)F)CC1 (some centres undefined) | inactive | inactive |  | 
COC(=O)C1=C(C)NC(COC(N)=O)=C(C(=O)OC(C)C)C1c1cccc(Cl)c1Cl (centres undefined) | inactive | inactive |  | 
CCCC1CCCC(=O)O1 (centres undefined) | inactive | inactive |  | 
O=C1CC2(CCCC2)CC(=O)N1 | inactive | inactive |  | 
O=S(=O)(O)NC1CCCCC1 | inactive | inactive |  | 
O=P(O)(O)O | inactive | inactive |  | 
CN1C(=O)c2ccc([N+](=O)[O-])cc2C1=O | inactive | inactive |  | 
CN1CCN(C2Cc3ccccc3Sc3ccc(Cl)cc32)CC1 (centres undefined) | inactive | inactive |  | 
O=C(CC(=O)C(F)(F)F)c1ccccc1 | inactive | inactive |  | 

Compound | Potency [1] | Potency [2] | viability change, negative = cytotoxic [1] | activity change, negative = cytotoxicity [2]
CCCCCCCCCCCCCCCCOS(=O)(=O)O | inactive | inactive |  | 
O=C(CCC1CCN(Cc2ccccc2)CC1)c1ccc2c(c1)NCCCC2 | inactive | inactive |  | 
CC(=O)Oc1cc2c(s1)CCN(C(C(=O)C1CC1)c1ccccc1F)C2 (centres undefined) | inactive | inactive |  | 
CC(C)CCCC(C)N (centres undefined) | inactive | inactive |  | 
COc1cc(C(C)(C)C)c(O)c(C(C)(C)C)c1 | inactive | inactive |  | 
CC(C)(O)CCC(C)(C)O | inactive | inactive |  | 
COC(=O)N/N=C/c1c[n+]([O-])c2ccccc2[n+]1[O-] | inactive | inactive |  | 
O=c1[nH]nnc2ccccc12 | inactive | inactive |  | 
C/C=C/C=C/CO | inactive | inactive |  | 
CCC(Cl)CC(Cl)C(Cl)C(Cl)C(Cl)C(C)Cl (centres undefined) |  |  | -10.4% [at 18.9 µM] | -0.221% [at 18.9 µM]
Cc1c(N(C)CS(=O)(=O)O)c(=O)n(-c2ccccc2)n1C | inactive | inactive |  | 
COC(=O)c1c(C)cc(O)c(C)c1O | inactive | inactive |  | 
Cc1c(N)cccc1Cl | inactive | inactive |  | 
CCCCCCCCCCCC(=O)Cl | inactive | inactive |  | 
O=c1[nH][nH]c(=O)c2cc([N+](=O)[O-])ccc12 | inactive | inactive |  | 
O=C1c2ccccc2C(=O)c2cc(S(=O)(=O)O)ccc21 | inactive | inactive |  | 
Cc1c2oc3c(C)ccc(C(=O)N[C@@H]4C(=O)N[C@H](C(C)C)C(=O)N5CCC[C@H]5C(=O)N(C)CC(=O)N(C)[C@@H](C(C)C)C(=O)O[C@@H]4C)c3nc-2c(C(=O)N[C@@H]2C(=O)N[C@H](C(C)C)C(=O)N3CCC[C@H]3C(=O)N(C)CC(=O)N(C)[C@@H](C(C)C)C(=O)O[C@@H]2C)c(N)c1=O | inactive | inactive |  | 
CC(C)(C)c1cc(CCC(=O)OCC(COC(=O)CCc2cc(C(C)(C)C)c(O)c(C(C)(C)C)c2)(COC(=O)CCc2cc(C(C)(C)C)c(O)c(C(C)(C)C)c2)COC(=O)CCc2cc(C(C)(C)C)c(O)c(C(C)(C)C)c2)cc(C(C)(C)C)c1O | inactive | inactive |  | 
Cc1cc(CCC(=O)OCCOCCOCCOC(=O)CCc2cc(C)c(O)c(C(C)(C)C)c2)cc(C(C)(C)C)c1O | inactive | inactive |  | 
CC(C)c1cccc(C(C)C)c1 | inactive | inactive |  | 
CCCCCc1cccc(=O)o1 | inactive | inactive |  | 
Nc1ccc(S(=O)(=O)NC(=O)c2ccccc2)cc1 | inactive | inactive |  | 
O=c1[nH]c2cc(C(F)(F)F)c(N3CCOCC3)cc2n(CP(=O)(O)O)c1=O | inactive | inactive |  | 

Compound | Potency [1] | Potency [2] | viability change, negative = cytotoxic [1] | activity change, negative = cytotoxicity [2]
CCc1nccnc1C | inactive | inactive |  | 
Cc1cccc(C)c1 | inactive | inactive |  | 
CC(C)(C)c1ccccc1 | inactive | inactive |  | 
Cc1ccc2c(n1)Oc1ccc(C(C)C(=O)OCC(=O)N(C)C)cc1C2 (centres undefined) | inactive | inactive |  | 
O=CN1CCCCC1 | inactive | inactive |  | 
CC1OCCC1=O (centres undefined) | inactive | inactive |  | 
Oc1c(Cl)ccc(Cl)c1Cl | inactive | inactive |  | 
CC(C)c1nnc2ccc(-c3ocnc3-c3cc(F)ccc3F)cn12 | inactive | inactive |  | 
CC(=O)CC(C)=O | inactive | inactive |  | 
Cc1ccc(C(C)(C)C)cc1 | inactive | inactive |  | 
OC[C@@H](O)[C@H](O)[C@H](O)[C@@H](O)CO | inactive | inactive |  | 
CCCCOCCOC(=O)COc1cc(Cl)c(Cl)cc1Cl | inactive | inactive |  | 
COc1cccc(N)c1 | inactive | inactive |  | 
CC(C)c1ccc2cc(C(C)C)ccc2c1 | inactive | inactive |  | 
SCCOCCOCCS | inactive | inactive |  | 
C=CCOC(=O)/C=C\C(=O)OCC=C | inactive | inactive |  | 
CC(C)=CCC/C(C)=C/CO | inactive | inactive |  | 
CCCCCCCCCC(=O)N(C)C | inactive | inactive |  | 
CCOCC(C)O (centres undefined) | inactive | inactive |  | 
C=CCOc1c(Br)cc(C(C)(C)c2cc(Br)c(OCC=C)c(Br)c2)cc1Br | inactive | inactive |  | 
